High-throughput results (PubChem BioAssay)
Most compounds without a hit are left out; they make up all but 15% or so of the library.
TDP1 cell noCPT = qHTS for Inhibitors of human tyrosyl-DNA phosphodiesterase 1 (TDP1): qHTS in cells in absence of CPT; Potency, µM (titrated, usually from 46.2 µM), for inactives: at the highest dose activity change, negative = growth inhibition, actives largely listed as inhibitors; AID 686978, 2013; 420,000 tested, 15% active; DT40 Tdp1-/- hTDP1 cells, no CPT, ATP luminescence, 48 h; also: nearly all actives have a fitted effect of over 55% in size
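Camptothecin absent (DMSO only). Human TDP1-complemented DT40 knockout cells, 400 cells/well, 37 °C for minimum 48 hr; ATP measured via CellTiter-Glo, 30 min dark incubation, luminescence.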
ELG1 repair inh = inhibitors of ELG1-dependent DNA repair in HEK293T cells | HEK293T ELG1-luciferase reporter, luminescence, 16 h; DNA damage induced by 5-fluorouridine | Potency, µM (series often up to 46.1 µM), for the others: at the highest dose activity change, negative = inhibition, actives largely listed as inhibitors | 330,000 tested, 2.3% active | AID 504467; also: nearly all actives have a fitted effect of over 55% in size
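Quantitative HTS, concentration-response format. 2,000 cells/well co-treated with 5-fluorouridine and compound, 16 hr in 5% CO2 at 37 °C; ONE-Glo luminescence read after 30 min.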
VP16 counter = Gal4-VP16 reporter inhibition counter-screen | Potency, µM (highest dose often 53.6 µM), for inactives: top-dose activity, negative = inhibition, most hits filed as inhibitors | Drosophila S2 Gal4-VP16 UAS-luciferase, luminescence, 20 h | AID 2546 | 310,000 tested, 3.5% active;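 also: Gal4-VP16 expression switched on by copper sulfate through the metallothionein promoter; nearly all actives have a fitted effect of over 50% in size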
ALOX12 inh = inhibitors of human 12S-lipoxygenase ALOX12; AID 1671190; purified 12hLO, xylenol orange hydroperoxide absorbance; P18054; 580,000 tested, 1.1% active; Potency, µM (doses to about 108 µM), for inactives: at the top dose activity change, negative = inhibition, usual class: inhibitors
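Purified human 12hLO at 150 nM in 25 mM Hepes, 0.01% Triton X-100, pH 7.0, preincubated 15 min at room temperature with compound. Reaction started with 40 uM arachidonic acid, 30 min at room temperature. Hydroperoxide measured by Fe-xylenol orange, 573/405 nm absorbance ratio.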
DT40 TDP1 CPT = DT40-hTDP1 cell growth loss with CPT; chicken DT40 Tdp1-/-;hTDP1 cells + 20 nM CPT, ATP luminescence, 48 h; Potency, µM (highest dose often 46.2 µM), without a hit: top-dose activity change, negative = growth inhibition, hits mostly inhibitors; 420,000 tested, 12% active; AID 686979; also: nearly all actives have a fitted effect of over 55% in size
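Chicken DT40 Tdp1-/- cells stably complemented with human TDP1 were seeded at 400 cells/well in medium containing 20 nM camptothecin, exposed to pin-transferred compounds, and grown at 37 °C for at least 48 hr. Viability was read as ATP luminescence.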
RORg inh = ROR gamma (mouse) transcription inhibition; P51450; Drosophila S2 Gal4-RORgamma UAS-luciferase reporter, 20 h; Potency, µM (highest dose often 53.6 µM), without a hit: at the top dose activity change, negative = inhibition, usual class: inhibitors; 310,000 tested, 5.4% active; AID 2551; also: nearly all actives have a fitted effect of over 60% in size
Target sequence (P51450 whole entry, looked up, the tested form may be a part): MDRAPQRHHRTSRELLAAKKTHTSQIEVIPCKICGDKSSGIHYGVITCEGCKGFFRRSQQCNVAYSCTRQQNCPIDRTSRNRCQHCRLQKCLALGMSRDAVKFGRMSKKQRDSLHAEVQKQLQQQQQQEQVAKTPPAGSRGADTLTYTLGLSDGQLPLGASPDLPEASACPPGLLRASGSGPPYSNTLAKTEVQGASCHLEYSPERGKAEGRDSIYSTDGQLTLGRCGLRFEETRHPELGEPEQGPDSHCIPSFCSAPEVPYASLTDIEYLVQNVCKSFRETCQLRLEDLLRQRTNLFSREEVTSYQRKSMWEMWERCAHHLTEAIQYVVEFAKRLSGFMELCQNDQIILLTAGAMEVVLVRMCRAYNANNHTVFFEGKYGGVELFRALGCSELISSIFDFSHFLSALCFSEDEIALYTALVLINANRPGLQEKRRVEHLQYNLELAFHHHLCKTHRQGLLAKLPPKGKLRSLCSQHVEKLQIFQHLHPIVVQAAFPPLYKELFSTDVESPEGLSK
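Drosophila S2 cells stably expressing Gal4-DBD/mouse RORγ fusion under metallothionein promoter plus UAS-luciferase; compound 1 h, then 700 uM CuSO4 induction for 20 h at ambient temperature; inhibition read as reduced luminescence.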
* hit, by the source's call; ? = inconclusive; · = no result given; [ ] = remark or other dose. Calls follow the shape of the dose curve; as a rule, active = well fitted curve in the direction sought with a large enough effect; inconclusive = small, poorly fitted or top-dose-only effect, or another doubt; inactive = no such curve, though single readings can be large; an effect the other way counts as inactive or inconclusive. % is scaled to controls: 0 for no effect and ±100 for the full control effect; potency is read from the fitted curve at half-maximal effect.

SMILES	TDP1 cell noCPT	ELG1 repair inh	VP16 counter	ALOX12 inh	DT40 TDP1 CPT	RORg inh
O=C(Cc1cscn1)N1CCOc2ccc(CN3CCN(c4ccccn4)CC3)cc2C1	-14%	·	·	4%	-1%[9.04 µM]	·
COc1ccc(/C=C/c2nccc3ccccc23)cc1OC	14µM*	·	·	·	11µM*	·
O=C(CN1CC(c2ccccc2)CC1=O)N/N=C/c1cc(Br)ccc1O (configuration not stated)	6.5µM*	12%	3.2µM*	?	8.2µM*	4.5µM*
CCS(=O)(=O)N1CCN(S(=O)(=O)c2ccc3c(c2)OCCO3)CC1	-12%	-6%	-11%	-25%	-10%	-41%
COc1ccc(-c2cc(-c3nnc(COC(=O)C4CC4)o3)c3ccccc3n2)cc1OC	9.2µM*	7.3µM*	-16%	-5%	?	1%
CCOC(=O)CCN(C)Cc1cccc(OC)c1OC	·	·	·	9%	·	·
Cc1ccc(CNC(=O)c2oc3c(c2C)-c2nn(Cc4ccc(Cl)cc4)cc2CC3)cc1	9.2µM*	·	·	?	10µM*	·
COc1ccc(C2Cn3nnc(-c4nc(-c5cccnc5)no4)c3CO2)cc1 (configuration not stated)	·	·	·	-1%	·	·
Cc1cc(C)c(C(=O)Nc2ccccc2)c(SCC(=O)Nc2ccc(Br)cc2C)n1	23µM*	·	·	3%	16µM*	·
Cc1cc(C)c2[nH]c(C(=O)NCc3nc(-c4ccccn4)no3)c(C)c2c1	·	·	·	13%	·	·
CCOC(=O)c1cnc2cc(C(F)(F)F)ccc2c1N1CCN(c2ccc(F)cc2)CC1	21µM*	·	·	?	?	·
CC(=O)Nc1ccc(S(=O)(=O)[C@H]2CS(=O)(=O)C[C@@H]2N2CCOCC2)cc1	·	·	·	37%	·	·
COc1cccc(-c2cc(C(F)(F)F)n3ncc(C(=O)NCC4CCCO4)c3n2)c1 (configuration not stated)	23µM*	6.5µM*	?	3%	?	-3%
COC(=O)c1[nH]c2ccccc2c1NC(=O)CN1CCN(C/C=C/c2ccccc2)CC1	?	8.2µM*	-1%	-26%	26µM*	0%
CC1CCc2c(sc(NC(=O)c3ccccc3)c2C(=O)Nc2ccccc2)C1 (configuration not stated)	21µM*	·	·	0%	9.2µM*	·
COc1ccc(-c2ccc(NS(=O)(=O)c3ccccc3Cl)cc2)nn1	18µM*	·	·	?	21µM*	·
O=C(Cn1nc2c(cc1=O)CCCC2)NCc1nnc2ccccn12	·	·	·	-6%	·	·
CC1CCCN(c2ncnc3c2cnn3-c2ccccc2)C1 (configuration not stated)	-26%	?	5µM*	9%	-29%	?
Cc1cc(C(=O)N/N=C/c2cc(Br)ccc2OC(=O)c2ccc(Br)cc2)n[nH]1	·	-14%	7.1µM*	·	·	8.9µM*
O=C(NCCCc1nc2ccc(Cl)cc2[nH]1)[C@H]1CCC[C@@H](O)C1	·	·	·	32%	·	·
Cc1cc(C)nc(/N=C(\N)Nc2ccc(S(=O)(=O)O)cc2)n1	8%	7%	7%	-2%	0%	7%
COc1cc2[nH]c(=S)nc(NCc3ccccc3)c2cc1OC	-20%	-9%	?	?	-23%	7.1µM*
Cc1ccc(Nc2nnc(Cc3ccc(Cl)cc3)c(=O)[nH]2)cc1	·	·	·	-59%	·	·
CCN(c1ccccc1)S(=O)(=O)c1nnc(NC(=O)C2CCCCC2)s1	-1%	·	·	-22%	3%	·
NCc1cc(Br)ccc1OC(F)F	·	·	·	-17%	·	·
SMILES	TDP1 cell noCPT	ELG1 repair inh	VP16 counter	ALOX12 inh	DT40 TDP1 CPT	RORg inh
c1csc(-c2nc3c4ccccc4c4ccccc4c3[nH]2)c1	?	?	?	?	21µM*	?
CCOc1ccc(-n2ccn3c(SC(CC)C(=O)Nc4cc(C)ccc4C)nnc3c2=O)cc1 (configuration not stated)	·	·	·	-14%	·	·
CC(C)(C)c1ccc(OCCCC(=O)Nc2nnc(C3CC3)s2)cc1	10µM*	·	·	0%	?	·
COCCCn1c(SCC(=O)c2ccccc2)nc2ccccc2c1=O	23µM*	?	18%	2%	?	28%
Cc1cc(C)n(CCCC(=O)N2C[C@H](CO)C[C@H](CN(C)C)C2)n1	·	·	·	14%	·	·
COc1ccc(C(CNC(=O)COc2ccccc2C)N2CCOCC2)cc1 (configuration not stated)	16µM*	-1%	·	1%	21µM*	·
CCC(=O)Oc1ccc(C(=O)Nc2ccc3c(c2)OCO3)cc1	21µM*	?	?	11%	?	-21%
